SMILES strings stand for the structures. The campaign covered roughly 420,000 compounds. About 64,000 (15%) were called active. Roughly 27% stayed inconclusive and do not appear here. Calls follow the shape of the dose curve; as a rule, active = well fitted inhibition curve with a large enough effect; inconclusive = small, poorly fitted or top-dose-only effect; inactive = flat fitted curve, though single readings scatter. These entries were drawn from the full list. Where a call stands in place of a potency, no number is given. Square brackets hold non-standard residues; d marks the D form. Peptide text beside a SMILES is read from it. ξ: configuration not given here. Ac5c = NC1(C(=O)O)CCCC1; ξS = NC(CO)C(=O)O
Potency is read from the fitted curve at half-maximal effect.

A short description of the assay: qHTS for Inhibitors of human tyrosyl-DNA phosphodiesterase 1 (TDP1): qHTS in cells in absence of CPT. Also: nearly all actives have a fitted effect of over 55% in size. The conditions noted are these: DT40 Tdp1-/- hTDP1 cells, no CPT, ATP luminescence, 48 h; activity change, negative = growth inhibition: at 46.2 µM (top of the series). The gist of the method: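 Chicken DT40 Tdp1-/- cells stably complemented with human TDP1 were seeded at 400 cells/well with DMSO in place of 20 nM camptothecin. After compound pinning, cells grew at least 48 hr at 37 °C; viability read by CellTiter-Glo luminescence.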
On to `CC1=C(C/C=C(\C)CCCC(C)CCCC(C)CCCC(C)C)C(=O)c2ccccc2C1=O` (stereo not drawn), for which the Potency result is “inactive”. As for `Cc1ccc2nc(Nc3ccccc3)cc(C)c2c1`, the Potency is 10.3 µM (active). Take `O=C(NNc1ncnc2c1cnn2-c1ccccc1)c1ccco1`: the Potency result was “inactive”. As to `CC(C)OCCCNC(=S)N1CCC(C(=O)c2ccc3c(c2)OCCO3)CC1`, the Potency was 14.6 µM (active). The same measure for `CC1CC(C)CN(C(=O)C2CC(=O)N(c3ccc(F)cc3)C2)C1` (stereo not drawn): “inactive”; for `CN1OC[C@@H]2CN(C(=O)c3cccnc3)[C@H](c3ccc(N4CCCCC4)cc3)C[C@@H]21`: “inactive”.

Take `CC(=O)N[C@@H](C)C(=O)N1CCC(n2nccc2NC(=O)CCCc2ccccc2)CC1`: the Potency entry was “inactive”. `CN(C)S(=O)(=O)c1ccc(C(=O)NCC2(N3CCOCC3)CCCCC2)cc1`: the Potency result was “inactive”. `COC(=O)C1=C(C(=O)OC)[C@@H]2N(C)c3ccccc3[C@@]23C[C@@H](C(=O)OC)N(C(=O)c2ccco2)C3=N1`: the Potency result is “inactive”. For `O=P(c1cccs1)(c1cccs1)c1cccs1`, the Potency result is “inactive”.

Take `O=c1oc(-c2ccco2)nc2sc3c(c12)CCCCC3`: the Potency result was “inactive”.

For `Cc1cccc(NC(=O)c2ccc(S(=O)(=O)N(C)c3ccccc3)cc2)n1`, the Potency was 20.6 µM (active). As for `O=C(CCc1ccccc1)NNc1ccc(F)cc1`, the entry is “inactive”; as for `CC(C)=C(NC(=O)c1ccco1)C(=O)NCCc1nc2ccccc2[nH]1`, “inactive”; as for `COc1cc(CCN=Cc2ccccc2O)c([N+](=O)[O-])cc1OC`, “inactive”. For `C[C@]12CC[C@H](O)CC1=CCC1C2CC[C@@]2(C)C1CC[C@@H]2NC(=O)CCC(=O)O` (stereo partly drawn), the Potency entry is “inactive”. In the case of `O=C1CCNCCN1[C@H](CO)Cc1ccccc1`, the Potency entry was “inactive”.

For `CSC1=NCCN1C(=O)Cc1cccc2ccccc12`, the Potency entry was “inactive”.

For the molecule `CCN(CC)CC1(O)CCN(C(=O)c2ccc(Cl)c(Cl)c2)CC1`, the Potency result is “inactive”. As for `CCOC(=O)C1CCN(C(=O)Cc2c(C(=O)O)[nH]c3ccccc23)CC1`, the entry is “inactive”; as for `Cc1ccnc(NC(=O)CNC(=O)c2ccccc2)c1`, “inactive”. In the case of `CC(C)(C)NC(=O)C(=O)NCc1ccncc1`, the Potency result was “inactive”. The same measure for `CCCCNC(=O)C1CCCNC1=O` (stereo not drawn): “inactive”; for `N/C(=N\OC(=O)CCc1ccccc1)c1cccnc1`: “inactive”; for `CC(=O)c1ccc(NC(=O)C2CCCN2S(=O)(=O)c2cccs2)cc1` (stereo not drawn): “inactive”. For `COc1ccc(S(=O)(=O)N(C)C[C@H]2Oc3c(NC(=O)Nc4ccc5c(c4)OCO5)cccc3C(=O)N([C@H](C)CO)C[C@@H]2C)cc1`, the Potency is 20.6 µM (active). The same measure for `CC1=NN(C(=O)CCCc2ccccc2)C(O)(C(F)(F)F)C1` (stereo not drawn): “inactive”; for `CCN1CCN(CCCCOc2ccccc2F)CC1`: “inactive”; for `NS(=O)(=O)c1ccc(CCNC(=O)Nc2ccc(Cl)cc2)cc1`: “inactive”. As for `CCC(=O)c1ccc(OCC(O)CN2CC(C)OC(C)C2)cc1` (stereo not drawn), the entry is “inactive”. As for `CC(C)c1ccc(Cn2c(COc3ccccc3)nc3ccccc32)cc1`, the figure is 20.6 µM (active); as for `CCN(CC)S(=O)(=O)c1ccc(N(C)Cc2cccc(OC)c2OC)nc1`, 18.4 µM (active). In the case of `CC(C)NC(=O)N1CCN(c2ccncc2S(=O)(=O)N2CCCCC2)CC1`, the Potency entry is “inactive”. As for `O=S(=O)(Nc1ccc(OC(F)(F)F)cc1)c1cccc2nonc12`, the entry is “inactive”.

With `COc1cc(C2C(C(=O)c3ccc(C)o3)=C(O)C(=O)N2Cc2cccnc2)ccc1O` (stereo not drawn), the Potency result was “inactive”.

With `CCCCCC1CCC(c2nnc(SCC(C)=O)o2)CC1` (stereo not drawn), the Potency entry is “inactive”.

As to `CC(=O)c1cccc(NC(=O)CSc2nc3c(c(=O)[nH]2)CCC3)c1`, the Potency result is “inactive”. `NC(=O)c1cc(S(=O)(=O)NCCCc2ccco2)cs1`: the Potency was 8.2 µM (active).

For `O=C(CN1CCCCCC1)Nc1c(Cl)cc(Cl)cc1Cl`, the Potency result is “inactive”.

With `CCCCCCOC(=O)NCC(O)c1ccccc1` (stereo not drawn), the Potency entry is “inactive”. For the molecule `Cc1cccc(NC(=O)CSc2nc3c(c(=O)[nH]2)CCCC3)c1C`, the Potency entry is “inactive”. As for `Cc1cccc(-n2nc3c(c2NC(=O)c2cc4ccccc4o2)CS(=O)(=O)C3)c1`, the entry is “inactive”.

For the molecule `Cc1ccc(Nc2cc(=O)n(C3CCCCC3)c(=O)[nH]2)cc1C`, the Potency result is “inactive”. Turning to `CCN(CC)CCN1C(=O)C(=O)/C(=C(/O)c2ccc(OC)c(OC)c2)C1c1ccccn1` (stereo not drawn), the Potency entry was “inactive”. As for `CN(C)S(=O)(=O)c1cc(C(=O)Nc2ccn(C)n2)c(Cl)cc1Cl`, the entry is “inactive”. Consider `CCOC(=O)c1ccc(S(=O)(=O)N(CCO)Cc2cc3cc(OC)c(OC)cc3[nH]c2=O)cc1`, for which the Potency result was “inactive”.

In the case of `Cc1ccc(-c2c[n+](CC(=O)Nc3ccccc3)c3n2CCC3)cc1`, the Potency was 11.6 µM (active). As for `COc1cccc(NC(=O)C2CCCN(c3ncnc4c3nc3n4CCCCC3)C2)c1` (stereo not drawn), the figure is 20.6 µM (active); as for `Cc1cc(C(=O)OC(C)C(=O)NC2CCCCC2C)c(C)o1` (stereo not drawn), “inactive”; as for `COc1ccc(CN(C)C(=O)Cc2ccsc2)c(OC)c1OC`, “inactive”. The same measure for `CCCCn1c(SCC(=O)N2CCC(C(=O)OCC)CC2)nc2cc(S(N)(=O)=O)ccc21`: “inactive”. As for `O=C(N/N=C/c1ccccn1)c1ccc(S(=O)(=O)N2CCCCCC2)cc1`, the Potency result was “inactive”. As for `Cc1ccc(-c2nnc(CN3CCN(C)CC3)o2)cc1`, the entry is “inactive”; as for `OCCN1CCN(CCO)C1=S`, “inactive”.

In the case of `COc1ccccc1OCC(=O)OCn1c(SC)nnc(C)c1=O`, the Potency result was “inactive”. The same measure for `O=C(NC1CC(=O)N(c2ccc(F)cc2)C1)C1CCCCC1` (stereo not drawn): “inactive”; for `COc1ccc(-c2noc(CSc3nnc(-c4ccccc4)n3-c3ccc(F)cc3)n2)c(OC)c1`: 20.6 µM (active); for `CCCCN1C(=O)C(=O)N(CC(=O)Nc2cccc(C(C)=O)c2)C1=O`: “inactive”. In the case of `Cc1cccc(C)c1NC(=O)CN1CCN(c2ccc(F)cc2)CC1`, the Potency is 20.6 µM (active). In the case of `COc1cccc(OCC(=O)NNC(=O)c2cnccn2)c1`, the Potency entry was “inactive”. With `COc1cccc(NC(=O)C2CCCN2C(=O)OCc2ccccc2)c1` (stereo not drawn), the Potency result was “inactive”.

Regarding `CN1CCN(CC(O)COCc2ccc3c(c2)OCO3)CC1` (stereo not drawn), the Potency entry is “inactive”. As for `CCOc1ccc2nc(N3CCCC(C(=O)Nc4cc(C)ccc4C)C3)sc2c1` (stereo not drawn), the figure is 18.4 µM (active). In the case of `CCOC(=O)Cn1c(-c2cccnc2Cl)nc2ccccc21`, the Potency entry is “inactive”. As for `CCOC(=O)c1ccc(CSc2nnc3cc(C)c4ccccc4n23)cc1`, the figure is 20.6 µM (active); as for `CC(c1ccccn1)N(CCN(C)C)C(=S)Nc1ccccc1F` (stereo not drawn), “inactive”; as for `O=C(N/N=C/c1ccc(O)c2ccccc12)c1cccnc1`, “inactive”. Turning to `CCCCCCSc1ccc([C@@H]2[C@@H]3C(=O)N(CC)C(=O)[C@@H]3[C@]3(C(=O)OC)CCCCN23)cc1OC`, the Potency was 25.9 µM (active).

Consider `CCCCC(=O)NC(c1ccc(OC)c(OC)c1)c1ccc2cccnc2c1O` (stereo not drawn), for which the Potency is 3.26 µM (active).

In the case of `CCOc1ccccc1C(=O)Nc1ccc2c(c1)N(C)C(=O)c1ccccc1S2`, the Potency was 3.66 µM (active). Take `CCOC(=O)[C@]12CCCC=C1N(Cc1cccc3ccccc13)C(=O)[C@H](CC(=O)NCC13CC4CC(CC(C4)C1)C3)C2`: the Potency is 23.1 µM (active). As for `O=C(CSc1ncn[nH]1)Nc1ccc(Br)cc1Br`, the Potency result was “inactive”. `CCCC(=O)Nc1cc(OCC)c(NC(=O)NC2CCCCC2)cc1OCC`: the Potency entry is “inactive”. The same measure for `Cc1cc(NC(=O)CSC2=NS(=O)(=O)c3cc(Cl)ccc3N2)no1`: “inactive”; for `COc1cc(C(=O)NCC2(c3ccccc3)CCCC2)ccc1OC(C)C`: 10.3 µM (active); for `O=C(Nc1cc2c3c(c1)CC(=O)N3CCC2)c1ccccc1F`: “inactive”.

On to `CCCC(C(=O)N1CCOCC1)N1C(=O)C2C3C=CC(C3)C2C1=O` (stereo not drawn), for which the Potency result was “inactive”. As for `CCOC(=O)N1CCN(CC(=O)c2c(C)[nH]c3ccccc23)CC1`, the figure is 18.4 µM (active). The same measure for `CCCc1nc(SCC(=O)N2CCCC2)c2c(=O)n(C)c(=O)n(C)c2n1`: “inactive”; for `CCO/N=C(/C)c1c(O)cc(-c2ccccc2)n(-c2ccccc2)c1=O`: “inactive”. As for `Cc1cc(C)c(C#N)c(SCc2[nH]nc3c2C(c2ccccc2)C(C#N)=C(N)O3)n1` (stereo not drawn), the entry is “inactive”. `CCc1noc(C)c1C(=O)NCCN1Cc2cc(OC)ccc2OC(CC)C1` (stereo not drawn): the Potency result was “inactive”. For the molecule `CC(C)(C)CN1C(=O)C(=O)NC[C@H]1Cc1cccc2ccccc12`, the Potency result is “inactive”.

Regarding `CCc1ccccc1NC(=S)N(CCN1CCCCCC1)Cc1ccco1`, the Potency entry is “inactive”. As for `CCOC(=O)CNC(=O)c1nn(-c2cccc(OC)c2)c(=O)c2ccccc12`, the entry is “inactive”; as for `O=C(Nc1ccccc1C(=O)O)c1cc(S(=O)(=O)N2CCCCC2)cs1`, “inactive”. As to `CCC(CO)Oc1cc(NC(=O)c2ccc(Cl)cc2)c2ncn(C(C)C)c2c1` (stereo not drawn), the Potency entry is “inactive”. Regarding `CCOC(=O)C1C(c2ccc(Cl)cc2)NC(=S)NC1(O)C(F)(F)F` (stereo not drawn), the Potency entry was “inactive”. The same measure for `Cc1cccc2cc(CN(Cc3ccc4c(c3)OCO4)Cc3nnnn3C3CCCC3)c(=O)[nH]c12`: 16.4 µM (active). The same measure for `Fc1ccccc1OCCSc1nc2ccccc2o1`: “inactive”; for `Cc1[nH]n(C)c(=O)c1N=Nc1ccc(S(C)(=O)=O)cc1`: “inactive”. `CCCCSCCCNC(=O)C1CCC(CNS(=O)(=O)c2ccc(NC(C)=O)cc2)CC1` (stereo not drawn): the Potency result is “inactive”. As to `CCN(CCCNC(=O)CCn1c(=O)[nH]c2ccsc2c1=O)c1ccccc1`, the Potency entry is “inactive”. As for `COc1cccc2sc(NNC(=O)c3nc4ccccc4s3)nc12`, the figure is 6.51 µM (active); as for `O=C(Cn1c[n+](CC(=O)c2ccc([N+](=O)[O-])cc2)cn1)c1ccc([N+](=O)[O-])cc1`, 20.6 µM (active).

As for `Cc1ccc(S(=O)(=O)CCC(=O)OCC(=O)N(C)C2CCS(=O)(=O)C2)cc1` (stereo not drawn), the Potency entry is “inactive”. As for `CSc1sc(C)cc1C1C(C#N)=C(N)N(c2cccnc2)C2=C1C(=O)CCC2` (stereo not drawn), the figure is 11.6 µM (active); as for `CCN(CC)CCCSc1nc2ccccc2s1`, “inactive”. The same measure for `COc1ccc(OC)c(C(=O)c2ccc(Cl)cc2)c1`: “inactive”; for `CCOC(=O)C(CO)NC(=O)C1(NC(C)=O)CCCC1` (stereo not drawn) (Ac-[Ac5c]-[ξS]-OEt): “inactive”; for `O=C(Nc1c(Cl)cccc1Cl)C1CCC1`: “inactive”.

As for `C=C1c2cccc(OC)c2O[C@H](C(=O)OCC)[C@@H]1CCCCCC`, the Potency entry is “inactive”.

Consider `CC(CNC(=O)Cn1cnc2c(OCc3ccccc3)ncnc21)c1ccccc1` (stereo not drawn), for which the Potency entry is “inactive”. The same measure for `Cc1sc2nc(CC(N)=O)[nH]c(=O)c2c1-c1ccccc1`: “inactive”.

As to `CSc1ccc(Cl)c(C(=O)OCC(=O)N2CC(C)OC(C)C2)c1` (stereo not drawn), the Potency result is “inactive”.

Consider `C=O`, for which the Potency entry is “inactive”. In the case of `Nc1ncnc2nnsc12`, the Potency result was “inactive”. Regarding `O=C(Nc1nncs1)c1cccc(S(=O)(=O)N2CCCCC2)c1`, the Potency result is “inactive”.
